{"source": "PubChem BioAssay AID1347075", "about": "(National Center for Advancing Translational Sciences (NCATS), 2019)", "note": "Screen size: about 400,000 compounds; about 5,500 (1.4%) were called active. About 9% were inconclusive and are not listed. Many of the other results were omitted from the sample, so actives are more common in it than they were. Values without a mark were called inactive. Calls follow the shape of the dose curve; as a rule, active = well fitted cell-killing curve with a large enough effect; inconclusive = small, poorly fitted or top-dose-only effect, or effect the other way; inactive = flat fitted curve, though single readings scatter. % is scaled to controls: 0 for no effect and ±100 for the full control effect; potency is read from the fitted curve at half-maximal effect."}
{"assay": "qHTS assay for MDR1-selective chemotherapeutics: Primary screen using the parental adenocarcinoma cell KB-3-1; also: nearly all actives have a fitted effect of over 60% in size", "settings": "KB-3-1 viability, CellTiter-Glo ATP luminescence, 72 h; series mostly up to 46.1 µM; activity change, negative = cytotoxic: at the top concentration", "description": "A prime difficulty in effectively treating cancer is the development of cellular resistance to multiple structurally unrelated anticancer drugs, a phenomenon known as multidrug resistance (MDR). […] Numerous strategies to overcome P-gp-mediated MDR have been explored, including the design of drugs that evade recognition and efflux, and development of inhibitors to block efflux and restore drug accumulation. […] An alternative approach is to exploit resistance by identifying drugs that target MDR cells over the non-resistant parental cells from which they were selected. […] The development of MDR1-selective agents represents a new strategy for resolving multidrug resistance, as it remains a long-standing clinical challenge for cancer chemotherapy.\nOur goal is to identify compounds that selectively kill P-gp-expressing MDR cells. We will identify MDR1-selective compounds by comparing toxicity of compounds in the screening library against parental, drug-naive (KB-3-1) adenocarcinoma cells as well as their drug-selected MDR sub-line (KB-V1). The differential toxicity of compounds against these two cell lines will be used to identify MDR1-selective compounds, whose cytotoxicity is potentiated, rather than diminished, by P-gp expression. This assay will be utilized to conduct a quantitative high-throughput screen (qHTS) in collaboration with the NIH Chemical Genomics Center to identify selective agents, and probe hits arising from the screen will be validated using secondary assays and characterized through a well-established follow-up research program. This screen was run against the entire NCGC library collection of about 400,000 compounds.\nNIH Molecular Libraries Probe Production Network [MLPCN]\nNIH Chemical Genomics Center [NCGC]\nPI: Michael Gottesman PhD, National Cancer Institute, NIH\nBriefly, 5 microL of media containing either KB-3-1 cells (columns 1-2, 4-48) are dispensed into Greiner white, treated solid-bottom 1536-well assay plates (media-only control is added to column 3). Compounds are then transferred via Kalypsys pin tool equipped with 1536-pin array (10 nL slotted pins, V&P Scientific, San Diego, CA). Following addition of compound, the plates are incubated at 37 degrees C for 72 hours. CellTiter-Glo (2.5 µL/well) is then added, and the plates are read in a ViewLux reader (Perkin-Elmer, clear luminescence filter, 1 second exposure, 1x binning) following a 10 minute incubation. All cells are dispensed in DMEM phenol-red free media containing 10% FBS.\nLibrary plates were screened starting from the lowest and proceeding to the highest concentration. Vehicle-only plates, with DMSO being pin-transferred to columns 5-48, will be inserted uniformly at the beginning and the end of each library in order to monitor and record any shifts in the background, which can be affected by reagent dispensers or loss in enzyme activity over time. Screening data will be corrected, normalized, and concentration-effect relationships will be derived by using publicly-available NCGC, NCATS curve fitting algorithms (http://ncgc.nih.gov/pub/openhts).", "units": {"activity change, negative = cytotoxic": "%"}}
{"smiles": "CC1(C(=O)NCc2ccco2)Cc2c(-c3ccc4c(c3)OCO4)ccnc2O1", "note": "(configuration not stated)", "Potency": "2.59 µM (active)"}
{"smiles": "CCCOc1ccc(C(=O)C(CCC(CNCC)C(=O)c2ccc(OCCC)cc2)CNCC)cc1", "note": "(configuration not stated)", "Potency": "5.17 µM (active)"}
{"smiles": "CC1=C(C(=O)OCc2ccc(C)cc2)C(c2c(Cl)cccc2Cl)CC(=O)N1", "note": "(configuration not stated)", "activity change, negative = cytotoxic": 1.29}
{"smiles": "O=C(NC1CCCCC1)c1ccc(Cn2c(SCc3ccccc3)nc3cccnc32)cc1", "activity change, negative = cytotoxic": 7.78}
{"smiles": "CCN(C(=O)c1sc2cc(OC)ccc2c1Cl)c1ccccc1", "Potency": "20.6 µM (active)"}
{"smiles": "Cc1ccc(S(=O)(=O)N(C)C2(C)CCS(=O)(=O)C2)cc1", "note": "(configuration not stated)", "activity change, negative = cytotoxic": 4.15}
{"smiles": "CC(Nc1nc(N2CCCC2)nc2ccccc12)c1ccccc1", "note": "(configuration not stated)", "Potency": "16.4 µM (active)"}
{"smiles": "O=C(c1cccc(Cl)c1)N1CCN(CCc2ccncc2)CC1", "activity change, negative = cytotoxic": -4.29}
{"smiles": "CCN(C(=O)COc1ccc(C(=O)c2ccccc2)cc1)c1ccccc1", "activity change, negative = cytotoxic": 19.5}
{"smiles": "CCCCNC(=O)c1cc(-c2ccc(Cl)c(Cl)c2)on1", "activity change, negative = cytotoxic": 13.5}
{"smiles": "CN(C(=O)c1cccc(OC2CCN(S(=O)(=O)N(C)C)CC2)c1)C1CCOC1", "note": "(configuration not stated)", "activity change, negative = cytotoxic": 8.45}
{"smiles": "CC(=O)Nc1cnc(-c2ccc(O)cc2C)cn1", "activity change, negative = cytotoxic": -0.089}
{"smiles": "CCOC(=O)c1ccc(NC(=O)Cn2c(=O)cc(C)c3c(C)nn(-c4cccc(F)c4)c32)cc1", "activity change, negative = cytotoxic": 0.642}
{"smiles": "COCCN(Cc1ccco1)C(=O)Cn1ncc2c([nH]c3ccccc32)c1=O", "activity change, negative = cytotoxic": 0}
{"smiles": "COC(=O)c1ccccc1S(=O)(=O)Nc1ccc(OC)cc1", "activity change, negative = cytotoxic": 0}
{"smiles": "COc1ccc(-c2ccc3ncnc(NCc4cccs4)c3c2)cc1OC", "activity change, negative = cytotoxic": -8.64}
{"smiles": "CS(=O)(=O)Nc1ccc(C(=O)N2CCCC2)cc1", "activity change, negative = cytotoxic": -5.39}
{"smiles": "COC(=O)c1c(C)oc(C)c1S(=O)(=O)Nc1ccc(C(C)C)cc1", "Potency": "3.26 µM (active)"}
{"smiles": "CCOc1cc(NC(=O)Nc2ccccc2)c(OCC)cc1NC(=O)CC", "activity change, negative = cytotoxic": 1.09}
{"smiles": "COc1ccccc1NS(=O)(=O)c1ccc(C(=O)N2CCN(c3ccccc3O)CC2)cc1", "activity change, negative = cytotoxic": 1.02}
{"smiles": "COC(=O)c1ccccc1NC(=O)c1cnn(-c2ccc(F)cc2)c1-n1cccc1", "activity change, negative = cytotoxic": -3.94}
{"smiles": "Cc1cccc(N2CCN(c3ccc(C(=O)O)cc3NC(=O)c3ccccc3F)CC2C)c1", "note": "(configuration not stated)", "Potency": "inactive"}
{"smiles": "CCOc1ccc2nc(N3CCC(C(=O)Nc4cc(C)ccc4C)CC3)sc2c1", "activity change, negative = cytotoxic": -1.47}
{"smiles": "COc1ccc(Cn2c(=O)sc3ccccc32)cc1OC", "Potency": "14.6 µM (active)"}
{"smiles": "CCOc1cc(C2C(C(=O)OC)=C(C)NC3=C2C(=O)c2ccccc23)ccc1O", "note": "(configuration not stated)", "activity change, negative = cytotoxic": 13.2}
{"smiles": "COc1ccccc1N1CCN(CCCNC(=O)c2cnn(-c3ccccc3Cl)c2C2CCN(C(=O)OC(C)(C)C)CC2)CC1", "activity change, negative = cytotoxic": -8.96}
{"smiles": "COC(=O)c1scc(-c2ccc(C)cc2)c1S(=O)(=O)Nc1cc(Cl)c(OC)cc1OC", "activity change, negative = cytotoxic": -0.714}
{"smiles": "CSc1n[nH]c(-c2ccco2)n1", "activity change, negative = cytotoxic": -2.46}
{"smiles": "Cc1ccc(Nc2c(-c3ccc(C)s3)nc3ccccn23)cc1", "activity change, negative = cytotoxic": -11.2}
{"smiles": "CC1CCN(c2nc3ccc(C(=O)N4CCN(c5ccccc5)CC4)cc3s2)CC1", "activity change, negative = cytotoxic": 0}
{"smiles": "CCOc1ccccc1N(C)C(=O)c1cc2c(s1)-c1ccccc1OC2", "activity change, negative = cytotoxic": 3.52}
{"smiles": "O=C(CCc1nc(CN2CCN(S(=O)(=O)c3ccc(Cl)cc3)CC2)no1)N1CCCCC1", "activity change, negative = cytotoxic": 10.5}
{"smiles": "COc1ccc(C2=Nn3c(nnc3-c3ccccc3OC)SC2)cc1OC1CCCC1", "Potency": "2.31 µM (active)"}
{"smiles": "Cc1ccc(NC(=O)Cn2nnc(C(=O)NCc3ccco3)c2N)c(C)c1", "activity change, negative = cytotoxic": -2.38}
{"smiles": "CCOC(=O)c1nc(-c2ccc3c(c2)OCO3)[nH]c1C", "Potency": "13 µM (active)"}
{"smiles": "CCCCCCCCn1c2c(c(=N)c3c1CCC3)CCCC2", "Potency": "0.411 µM (active)"}
{"smiles": "CCOC(=O)C=Cc1ccc(C(=O)OCC)[nH]1", "Potency": "7.31 µM (active)"}
{"smiles": "NC(=O)C1CCN(c2cc(-c3ccc4c(c3)OCCCO4)ncn2)CC1", "activity change, negative = cytotoxic": 0}
{"smiles": "COC(=O)c1sc2ncccc2c1-n1c(C)ccc1C", "activity change, negative = cytotoxic": 20.6}
{"smiles": "O=C(COC(=O)c1cnc(Cl)c(Cl)c1)NCc1ccco1", "activity change, negative = cytotoxic": 8.56}
{"smiles": "CCC1CCCCN1C(=O)Cn1c(=O)n(CCCCCC(=O)NCc2ccccc2)c(=O)c2sccc21", "note": "(configuration not stated)", "activity change, negative = cytotoxic": 14.4}
{"smiles": "COc1ccccc1/C=N/N1CCN(Cc2ccccc2Cl)CC1", "activity change, negative = cytotoxic": -4.62}
{"smiles": "Cc1ccc(N2CCN(C(=S)Nc3cc(C)ccn3)CC2)cc1", "activity change, negative = cytotoxic": 31.7}
{"smiles": "Cc1cc(C)c(NC(=O)Cn2c(SCC(=O)NCc3ccccc3)nc3ccccc32)c(C)c1", "activity change, negative = cytotoxic": 10.2}
{"smiles": "Cc1cc(C(=O)Nc2cccc(C(F)(F)F)c2)c2c(C)nn(-c3cccc(F)c3)c2n1", "Potency": "18.4 µM (active)"}
{"smiles": "Cc1cc(NC(=O)c2cccc(Cl)c2)ccc1-c1cc2ccccc2oc1=O", "activity change, negative = cytotoxic": -2.7}
{"smiles": "O=C(Nc1ccccc1N1CCN(C(=O)c2ccccc2)CC1)c1ccco1", "activity change, negative = cytotoxic": 5.81}
{"smiles": "O=c1c2cc(Br)ccc2nc(-c2cccc(Cl)c2)n1O", "Potency": "9.2 µM (active)"}
{"smiles": "CN(Cc1ccccc1)c1ccc(/C=C/c2ccnc3ccccc23)cc1", "activity change, negative = cytotoxic": -20.7}
{"smiles": "CCn1c2c(c(=O)n3ncc(C(=O)N4CCN(c5ccccc5)CC4)c13)CN(Cc1ccc(OC)cc1)CC2", "activity change, negative = cytotoxic": -2.44}
{"smiles": "NC(=O)C1CCN(c2ncc(-c3ccc(Cl)cc3)s2)CC1", "activity change, negative = cytotoxic": -4.4}
{"smiles": "COc1ccccc1C(=O)Nc1ccc(C)c(S(=O)(=O)N2CCCCC2)c1", "activity change, negative = cytotoxic": 0}
{"smiles": "CC(C)CC(=O)NCC(c1ccc2c(c1)OCO2)N1CCN(c2ccc(F)cc2)CC1", "note": "(configuration not stated)", "activity change, negative = cytotoxic": -5.63}
{"smiles": "CCN(CC)S(=O)(=O)c1ccc(N2CCOCC2)c(NC(=O)c2ccc(=O)n(C)n2)c1", "activity change, negative = cytotoxic": 1.26}
{"smiles": "CCOc1ccc(NC(=O)Cn2c(C)ccc(C#N)c2=O)cc1", "activity change, negative = cytotoxic": -15.1}
{"smiles": "CCOc1ccc(CNC(=O)c2cc(-c3ccc(Cl)s3)nc3ccccc23)cc1", "activity change, negative = cytotoxic": 7.73}
{"smiles": "O=C(Cc1cccs1)N1CCCC(c2nc(-c3ccc(S(=O)(=O)N4CCCC4)cc3)no2)C1", "note": "(configuration not stated)", "activity change, negative = cytotoxic": -17.4}
{"smiles": "Nc1ccccc1N", "activity change, negative = cytotoxic": 6.52}
{"smiles": "Cc1cccc(NC(=O)N2CCN(C)c3ncccc32)c1C", "activity change, negative = cytotoxic": 0.477}
{"smiles": "COc1ccccc1N1CCN(C(=O)c2cn(-c3ccccc3)nc2-c2cccnc2)CC1", "activity change, negative = cytotoxic": -3.96}
{"smiles": "CC(C)(C)OC(=O)NCCCCCNC(=O)c1nc[nH]c1C(=O)NCc1ccccc1", "activity change, negative = cytotoxic": 0.352}
{"smiles": "Cc1nc2nc(SCC(=O)N(Cc3ccccc3)C(C)C)nn2c(C)c1Cc1ccccc1Cl", "activity change, negative = cytotoxic": -11.4}
